# Active and inactive are the calls of the source. The calls were made as follows: active = hit-call score of the fitted dose curve at least 0.9, where 1 is the maximum; inactive = score below 0.9.
# Columns and labels:
# Conditions in all cases: mRNA level, 48 h; actives raise or lower the signal
# [1] = read-out: Cytochrome P450 3A4 (Homo sapiens) (UniProt P08684); test: LTEA_HepaRG_CYP3A4: Life Technologies and Expression Analysis (LTEA) Assay for CYP3A4 using HepaRG (AID 2283487)
# In short: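 In a human hepatic line (HepaRG), duplicate wells were treated 48 h with up to 100 uM chemical in half-log dilutions. Endpoint: CYP3A4 mRNA induction or loss relative to 0.5% DMSO vehicle, by qRT-PCR.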
# [2] = read-out: DNA damage-inducible transcript 3 (DDIT3), DDIT3 (gene 1649); test: LTEA_HepaRG_DDIT3: Life Technologies and Expression Analysis (LTEA) Assay for DNA damage-inducible transcript 3 (DDIT3) using HepaRG (AID 2283488)
# In short: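 Differentiated human HepaRG cells in serum-free induction medium were exposed in duplicate for 48 h to 8 concentrations (top 100 uM, half-log steps, 0.5% DMSO). DDIT3 mRNA measured by TaqMan qRT-PCR, normalized to ACTB/GAPDH/POLR2A; bidirectional fit versus DMSO.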
# [3] = read-out: Pro-epidermal growth factor (Homo sapiens) (UniProt P01133); test: LTEA_HepaRG_EGF: Life Technologies and Expression Analysis (LTEA) Assay for Epidermal growth factor (EGF) using HepaRG (AID 2283489)
# In short: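 HepaRG cells (~100,000/well, 48 h pre-culture) exposed in duplicate for 48 h in serum-free induction medium to 8 half-log concentrations up to 100 uM in 0.5% DMSO. EGF mRNA by qRT-PCR, normalized to ACTB/GAPDH/POLR2A; bidirectional fit versus DMSO.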
# [4] = read-out: Early growth response protein 1 (EGR1) transcription factor, EGR1 (gene 1958); test: LTEA_HepaRG_EGR1: Life Technologies and Expression Analysis (LTEA) Assay for Early growth response protein 1 (EGR1) transcription factor using HepaRG (AID 2283490)
# In short: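 Differentiated HepaRG cells in serum-free induction medium exposed 48 hours, duplicate, to 8 half-log concentrations up to 100 uM in 0.5% DMSO. EGR1 mRNA measured by TaqMan qRT-PCR, normalized to ACTB, GAPDH, POLR2A; bidirectional fit versus DMSO.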
# [5] = read-out: Cytochrome P450 3A7 (Homo sapiens) (UniProt P24462); test: LTEA_HepaRG_CYP3A7: Life Technologies and Expression Analysis (LTEA) Assay for CYP3A7 using HepaRG (AID 2283492)
# In short: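 Differentiated HepaRG cells in serum-free induction medium exposed 48 h in duplicate to 8-point half-log series from 100 uM top in 0.5% DMSO. CYP3A7 mRNA by qRT-PCR, normalized to ACTB/GAPDH/POLR2A, bidirectional fit versus DMSO.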
# [6] = read-out: CYP3A5 (gene 1577); test: LTEA_HepaRG_CYP3A5: Life Technologies and Expression Analysis (LTEA) Assay for CYP3A5 using HepaRG (AID 2283493)
# In short: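 Differentiated HepaRG cells in serum-free induction medium were dosed 48 h with test chemicals (8-point half-log series, top 100 uM, 0.5% DMSO, duplicate). CYP3A5 mRNA measured by qRT-PCR, normalized to ACTB, GAPDH, POLR2A; bidirectional fit versus DMSO.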
# [7] = read-out: Fatty Acid-Binding Protein 1 (FABP1), FABP1 (gene 2168); test: LTEA_HepaRG_FABP1: Life Technologies and Expression Analysis (LTEA) Assay for Fatty Acid-Binding Protein 1 (FABP1) using HepaRG (AID 2283494)
# In short: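 Differentiated human HepaRG cells exposed 48 h in serum-free induction medium to eight half-log concentrations up to 100 uM (0.5% DMSO), duplicate. FABP1 mRNA by qRT-PCR, normalised to ACTB, GAPDH, POLR2A; bidirectional fitting against DMSO.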
# [8] = read-out: Cytochrome P450 4A22 (Homo sapiens) (UniProt Q5TCH4); test: LTEA_HepaRG_CYP4A22: Life Technologies and Expression Analysis (LTEA) Assay for Cytochrome P450 4A22 (CYP4A22) using HepaRG (AID 2283495)
# In short: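 Differentiated HepaRG cells in serum-free induction medium exposed 48 h in duplicate to eight half-log concentrations up to 100 uM in 0.5% DMSO. CYP4A22 mRNA quantified by TaqMan qRT-PCR, normalized to ACTB, GAPDH and POLR2A; bidirectional fit versus DMSO.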
# [9] = read-out: Cytochrome P450 7A1 (Homo sapiens) (UniProt P22680); test: LTEA_HepaRG_CYP7A1: Life Technologies and Expression Analysis (LTEA) Assay for Cytochrome P450 7A1 (CYP7A1) using HepaRG (AID 2283496)
# In short: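 Gene expression endpoint in human HepaRG liver cells treated for 48 h with test chemicals (up to 100 uM, 0.5% DMSO). Values come from bidirectional concentration-response fitting versus DMSO.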
# [10] = read-out: Ezrin (EZR), EZR (gene 7430); test: LTEA_HepaRG_EZR: Life Technologies and Expression Analysis (LTEA) Assay for Ezrin (EZR) using HepaRG (AID 2283491)
# In short: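 Gain or loss of EZR mRNA is scored relative to 0.5% DMSO in human HepaRG cultures treated 48 h with test chemicals in duplicate, eight half-log concentrations from 100 uM.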
# Sequence of Cytochrome P450 3A7 (Homo sapiens) (P24462 whole entry, looked up): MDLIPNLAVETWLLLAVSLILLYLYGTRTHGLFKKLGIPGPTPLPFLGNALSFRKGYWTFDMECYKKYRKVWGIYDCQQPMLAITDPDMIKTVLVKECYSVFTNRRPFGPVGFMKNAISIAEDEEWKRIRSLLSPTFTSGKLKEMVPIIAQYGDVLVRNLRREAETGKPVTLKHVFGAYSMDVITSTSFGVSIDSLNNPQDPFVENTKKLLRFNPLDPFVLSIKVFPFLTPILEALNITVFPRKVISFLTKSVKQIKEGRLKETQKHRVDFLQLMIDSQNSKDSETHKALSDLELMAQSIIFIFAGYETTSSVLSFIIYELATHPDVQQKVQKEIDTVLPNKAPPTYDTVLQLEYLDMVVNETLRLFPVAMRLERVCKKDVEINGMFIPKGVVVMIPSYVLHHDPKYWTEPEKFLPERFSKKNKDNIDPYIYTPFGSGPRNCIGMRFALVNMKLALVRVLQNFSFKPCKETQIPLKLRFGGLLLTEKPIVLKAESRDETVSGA
# Sequence of Cytochrome P450 3A4 (Homo sapiens) (P08684 whole entry, looked up): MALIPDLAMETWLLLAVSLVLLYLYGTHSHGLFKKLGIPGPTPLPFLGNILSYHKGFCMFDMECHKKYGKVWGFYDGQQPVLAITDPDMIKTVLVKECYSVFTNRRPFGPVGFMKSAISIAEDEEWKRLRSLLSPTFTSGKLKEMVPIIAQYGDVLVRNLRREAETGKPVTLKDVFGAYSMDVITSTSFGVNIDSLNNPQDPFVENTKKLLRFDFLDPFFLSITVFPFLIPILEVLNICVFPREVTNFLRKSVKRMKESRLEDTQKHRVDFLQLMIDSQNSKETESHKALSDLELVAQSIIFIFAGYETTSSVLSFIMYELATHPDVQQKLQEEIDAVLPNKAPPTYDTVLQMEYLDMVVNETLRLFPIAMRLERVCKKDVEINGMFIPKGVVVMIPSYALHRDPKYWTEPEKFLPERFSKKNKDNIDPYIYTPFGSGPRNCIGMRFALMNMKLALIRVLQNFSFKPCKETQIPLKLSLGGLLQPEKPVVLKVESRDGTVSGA
compound,measurement,setting,value
O=C(NC(=O)c1c(F)cccc1F)Nc1cc(Cl)c(OC(F)(F)C(F)F)c(Cl)c1,outcome,[1],inactive
same,outcome,[2],inactive
same,outcome,[3],inactive
same,outcome,[4],inactive
same,outcome,[5],inactive
same,outcome,[6],inactive
same,AC50,[7],25.1 µM (active)
same,outcome,[8],inactive
same,AC50,[9],13.6 µM (active)
CCCCCCCCCc1ccc(O)cc1,outcome,[1],inactive
same,outcome,[2],inactive
same,outcome,[3],inactive
same,outcome,[4],inactive
same,outcome,[10],inactive
same,outcome,[5],inactive
same,outcome,[6],inactive
same,AC50,[7],50 µM (active)
same,AC50,[8],31.9 µM (active)
same,outcome,[9],inactive
CCC(C)(CC)c1cc(NC(=O)c2c(OC)cccc2OC)on1,AC50,[1],0.541 µM (active)
same,AC50,[2],83.3 µM (active)
same,outcome,[3],inactive
same,outcome,[4],inactive
same,outcome,[10],inactive
same,AC50,[5],1.39 µM (active)
same,outcome,[6],inactive
same,AC50,[7],4.89 µM (active)
same,AC50,[8],19.5 µM (active)
same,outcome,[9],inactive
O=C(O)C(F)(F)C(F)(F)C(F)(F)C(F)(F)C(F)(F)C(F)(F)C(F)(F)C(F)(F)C(F)(F)F,AC50,[1],75.8 µM (active)
same,AC50,[2],17 µM (active)
same,AC50,[3],76.1 µM (active)
same,outcome,[4],inactive
same,AC50,[10],11.5 µM (active)
same,AC50,[5],80.3 µM (active)
same,AC50,[6],94.1 µM (active)
same,AC50,[7],33.7 µM (active)
same,AC50,[8],79.7 µM (active)
same,AC50,[9],27.6 µM (active)
Cc1cc2c3c(c1)C(c1ccccc1)=N[C@@H](NC(=O)c1ccncc1)C(=O)N3CC2,AC50,[1],3.86 µM (active)
same,AC50,[2],75.6 µM (active)
same,outcome,[3],inactive
same,outcome,[4],inactive
same,AC50,[10],50 µM (active)
same,AC50,[5],12.2 µM (active)
same,outcome,[6],inactive
same,AC50,[7],50 µM (active)
same,AC50,[8],36 µM (active)
same,AC50,[9],50 µM (active)
CCCCCCCCCC[N+](C)(C)CCCCCCCCCC,AC50,[1],63.1 µM (active)
same,AC50,[2],74 µM (active)
same,outcome,[3],inactive
same,AC50,[4],94.6 µM (active)
same,outcome,[5],inactive
same,outcome,[6],inactive
same,outcome,[7],inactive
same,AC50,[8],25.5 µM (active)
same,outcome,[9],inactive
CN(C)CCO,outcome,[1],inactive
same,outcome,[2],inactive
same,outcome,[3],inactive
same,outcome,[4],inactive
same,outcome,[10],inactive
same,outcome,[5],inactive
same,outcome,[6],inactive
same,outcome,[7],inactive
same,outcome,[8],inactive
same,outcome,[9],inactive
O=C(O)C(F)(F)C(F)(F)C(F)(F)C(F)(F)C(F)(F)F,outcome,[1],inactive
same,outcome,[2],inactive
same,outcome,[3],inactive
same,outcome,[4],inactive
same,outcome,[10],inactive
same,outcome,[5],inactive
same,outcome,[6],inactive
same,AC50,[7],12 µM (active)
same,AC50,[8],13.3 µM (active)
same,outcome,[9],inactive
O=S(=O)(O)C(F)(F)C(F)(F)C(F)(F)C(F)(F)F,outcome,[1],inactive
same,outcome,[2],inactive
same,outcome,[3],inactive
same,outcome,[4],inactive
same,outcome,[10],inactive
same,outcome,[5],inactive
same,outcome,[6],inactive
same,outcome,[7],inactive
same,outcome,[8],inactive
same,outcome,[9],inactive
COc1ccc(O)c(C(C)(C)C)c1,AC50,[1],66.4 µM (active)
same,outcome,[2],inactive
same,outcome,[3],inactive
same,outcome,[4],inactive
same,outcome,[10],inactive
same,outcome,[5],inactive
same,outcome,[6],inactive
same,outcome,[7],inactive
same,outcome,[8],inactive
same,outcome,[9],inactive
Clc1ccc(C(Cl)(Cl)Cl)cc1,outcome,[1],inactive
same,outcome,[2],inactive
same,outcome,[3],inactive
same,outcome,[4],inactive
same,outcome,[5],inactive
same,outcome,[6],inactive
same,outcome,[7],inactive
same,outcome,[8],inactive
same,outcome,[9],inactive
ClC1=C(Cl)[C@]2(Cl)[C@@H]3[C@@H](Cl)[C@H]4O[C@H]4[C@@H]3C1(Cl)C2(Cl)Cl,AC50,[1],1.35 µM (active)
same,outcome,[2],inactive
same,outcome,[3],inactive
same,outcome,[4],inactive
same,AC50,[5],1.77 µM (active)
same,outcome,[6],inactive
same,AC50,[7],50 µM (active)
same,AC50,[8],24.9 µM (active)
same,AC50,[9],13.3 µM (active)
CCOC(=O)C(O)(c1ccc(Cl)cc1)c1ccc(Cl)cc1,outcome,[1],inactive
same,outcome,[2],inactive
same,outcome,[3],inactive
same,outcome,[4],inactive
same,AC50,[5],50 µM (active)
same,outcome,[6],inactive
same,outcome,[7],inactive
same,AC50,[8],50 µM (active)
same,outcome,[9],inactive
Oc1c(Cl)c(Cl)c(Cl)c(Cl)c1Cl,AC50,[1],4.73 µM (active)
same,AC50,[2],11.7 µM (active)
same,AC50,[3],25.5 µM (active)
same,AC50,[4],8.53 µM (active)
same,AC50,[5],4.85 µM (active)
same,AC50,[6],10.6 µM (active)
same,AC50,[7],2.35 µM (active)
same,AC50,[8],3.87 µM (active)
same,AC50,[9],3.88 µM (active)
Clc1ccc(C(c2ccccc2Cl)C(Cl)(Cl)Cl)cc1 (stereo unspecified),AC50,[1],2.46 µM (active)
same,AC50,[2],74.6 µM (active)
same,outcome,[3],inactive
same,AC50,[4],11.9 µM (active)
same,AC50,[5],0.41 µM (active)
same,outcome,[6],inactive
same,AC50,[7],33.9 µM (active)
same,AC50,[9],15.3 µM (active)
C=CC(N)=O,outcome,[2],inactive
same,outcome,[3],inactive
same,outcome,[4],inactive
same,outcome,[10],inactive
same,outcome,[5],inactive
same,outcome,[6],inactive
same,outcome,[7],inactive
same,outcome,[8],inactive
same,outcome,[9],inactive
Cc1ccccc1[N+](=O)[O-],outcome,[1],inactive
same,outcome,[2],inactive
same,outcome,[3],inactive
same,outcome,[4],inactive
same,outcome,[5],inactive
same,outcome,[6],inactive
same,outcome,[7],inactive
same,outcome,[8],inactive
same,outcome,[9],inactive
O=NN(c1ccccc1)c1ccccc1,outcome,[1],inactive
same,outcome,[2],inactive
same,outcome,[3],inactive
same,outcome,[4],inactive
same,outcome,[5],inactive
same,outcome,[6],inactive
same,outcome,[7],inactive
same,AC50,[8],50 µM (active)
same,outcome,[9],inactive
CCOCCOC(C)=O,outcome,[1],inactive
same,outcome,[2],inactive
same,outcome,[3],inactive
same,outcome,[4],inactive
same,outcome,[5],inactive
same,outcome,[6],inactive
same,outcome,[7],inactive
same,outcome,[8],inactive
same,outcome,[9],inactive
c1cc2ccc3cccc4ccc(c1)c2c34,outcome,[2],inactive
same,outcome,[3],inactive
same,outcome,[4],inactive
same,outcome,[10],inactive
same,outcome,[6],inactive
same,outcome,[7],inactive
same,outcome,[8],inactive
same,outcome,[9],inactive
